From PubChem BioAssay (Tox21)
Records with an inconclusive call do not appear. Active and inactive are the calls of the source. Unless noted, calls follow the shape of the full dose curve.

Key:
[1] = Nuclear factor erythroid 2-related factor 2/antioxidant responsive element (Nrf2/ARE) small molecule agonists: qHTS cell viability counter screen in human keratinocytes (AID 1919968; active = well fitted curve in the direction sought with a large enough effect in the repeat runs; an effect the other way counts as inactive or inconclusive; also: nearly all actives have a fitted effect of over 55% in size)
Summary of the method: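 Cells of the KeratinoSens line were plated at 1,500 per well and left for 5 h before compound transfer from DMSO stocks. After a 23 h incubation (37 C, 5% CO2), CellTiter-Fluor was added. Signal was taken as fluorescence intensity 1 h later.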

[2] = Nuclear factor erythroid 2-related factor 2/antioxidant responsive element (Nrf2/ARE) small molecule agonists: luciferase reporter gene qHTS assay in human keratinocytes (AID 1919969); also: nearly all actives have a fitted effect of over 35% in size
[3] = biological target: Gonadotropin-releasing hormone receptor (Homo sapiens) (UniProt P30968); assay: Human gonadotropin-releasing hormone receptor (GnRHR) small molecule agonists, calcium flux assay in GnRHR-HEK293 cells (AID 1920063); also: nearly all actives have a fitted effect of over 35% in size
Summary of the method: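 Compounds dissolved in DMSO are pin-transferred onto dye-loaded GnRHR-HEK293 cells, which were seeded 18 h before at 37 C/5% CO2. Calcium signal is read as fluorescence intensity at 1 s intervals for 3 min.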

[4] = biological target: KiSS-1 receptor (Homo sapiens) (UniProt Q969F8); assay: Human kisspeptin (KISS1R) small molecule agonists, calcium flux assay in KISS1R-HEK293 cells (AID 1920064; active = well fitted curve in the direction sought with a large enough effect in the repeat runs; an effect the other way counts as inactive or inconclusive)
Summary of the method: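 Cell line: HEK293, stable human KISS1R. Dye loading 1 h at 37 C after 18 h culture. Read: kinetic fluorescence, 480/540 nm, 3 min at 1 s intervals.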

[5] = G protein-coupled receptor (GPCR) small molecule agonists, calcium flux assay: HEK293 wild type cell line counter screen (AID 1920065)
Summary of the method: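 Tox21 10K compounds, 15 concentrations each in triplicate, pin-transferred in DMSO onto dye-loaded cells; kinetic read at 480/540 nm for 3 min, 1 s intervals.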

[6] = p53 small molecule agonists, cell-based qHTS assay with human liver microsomes (AID 1963577);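 also: p53 response element beta-lactamase reporter cells with liver microsomes plus NADPH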
Summary of the method: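 With metabolic activation: human liver microsomes (0.5 mg/mL final) plus NADPH (0.5 mg/mL final) added alongside compounds to p53RE-bla cells; 16 h 37 C exposure; beta-lactamase read by LiveBLAzer fluorescence.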

[7] = p53 small molecule agonists, cell-based qHTS assay with rat liver microsomes (AID 1963578)
Summary of the method: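 Metabolic activation by rat liver microsomes and NADPH, each 0.5 mg/mL final, added right after compounds to p53RE-bla reporter cells (4,000/well, plated 5 h earlier). 16 h at 37 C, then LiveBLAzer substrate for 2 h at room temperature in the dark; fluorescence read-out.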

[8] = p53 small molecule agonists, cell-based qHTS assay with rat liver microsomes: qHTS cell viability counter screen (AID 1963580); also: nearly all actives have a fitted effect of over 45% in size
Summary of the method: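 Counter screen for cytotoxicity under metabolic activation: rat liver microsomes and NADPH, 0.5 mg/mL final each, added with compounds to p53RE-bla HCT-116 cells; 16 h at 37 C, then ATP luminescence read.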

[9] = p53 small molecule agonists, cell-based qHTS assay: qHTS cell viability counter screen (AID 1963581); also: nearly all actives have a fitted effect of over 45% in size
Summary of the method: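 ATP content measured by luminescence in HCT-116 p53RE-bla cells treated 16 h at 37 C, same wells as the reporter screen.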

[10] = p53 small molecule agonists, cell-based qHTS assay (AID 1963582; active = well fitted activation curve with a large enough effect in the signal ratio in the repeat runs, not every such curve was filed as active; the % refers to the signal ratio)
Summary of the method: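 16 h compound exposure (37 C) of p53 response element–bla cells, preceded by 5 h recovery at 37 C/5% CO2; read-out via LiveBLAzer B/G FRET substrate, 2 h RT, fluorescence intensity.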

[11] = biological target: 5-hydroxytryptamine receptor 2A (Homo sapiens) (UniProt P28223); assay: 5-hydroxytryptamine receptor 2A (HTR2A) small molecule antagonists, cell-based qHTS assay (AID 1963586); also: nearly all actives have a fitted effect of over 45% in size
Summary of the method: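 CHO cells stably expressing human HTR2A were plated for 18 h at 37 C, then loaded with calcium dye for 1 h. Compounds were preincubated 5 min at room temperature before DOI (4 nM solution) was added. Kinetic fluorescence was read for 3 min.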

[12] = biological target: 5-hydroxytryptamine receptor 2A (Homo sapiens) (UniProt P28223); assay: 5-hydroxytryptamine receptor 2A (HTR2A) small molecule agonists, cell-based qHTS assay (AID 1963587); also: nearly all actives have a fitted effect of over 30% in size
Summary of the method: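 HTR2A-CHO cells, plated 18 h at 37 C/5% CO2, dye-loaded 1 h at 37 C; compounds in DMSO added by pin tool (agonist mode). Intracellular calcium flux read as kinetic fluorescence on FDSS over 2 min at 1 s intervals.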

[13] = biological target: Muscarinic acetylcholine receptor M1 (Homo sapiens) (UniProt P11229); assay: Cholinergic receptor muscarinic 1 (CHRM1) small molecule antagonists, cell-based qHTS assay (AID 1963588); also: nearly all actives have a fitted effect of over 40% in size
Summary of the method: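 Compounds were tested at 15 concentrations in three independent runs. Dye-loaded CHRM1-CHO cells were exposed 5 min at room temperature before stimulation by acetylcholine added at 50nM. Intracellular calcium was read kinetically on FDSS for 3 min.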

[14] = biological target: Muscarinic acetylcholine receptor M1 (Homo sapiens) (UniProt P11229); assay: Cholinergic receptor muscarinic 1 (CHRM1) small molecule agonists, cell-based qHTS assay (AID 1963589); also: nearly all actives have a fitted effect of over 35% in size
Summary of the method: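 Homogeneous fluorescence calcium flux, agonist mode. Human M1-expressing CHO cells; compound dosed at 15 concentrations, three independent runs; signal sampled every 1 sec.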

[15] = cAMP Responsive Elements (CRE) small molecule agonists, cell-based qHTS assay (AID 1963590)
Summary of the method: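 HEK 293T cells stably bearing CRE-bla were plated at 2,000 cells per well and rested 18 h. Compounds, positive controls or DMSO were added for 3 h at 37 C. LiveBLAzer B/G substrate was then loaded for 2 h at room temperature.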

[16] = cAMP Responsive Elements (CRE) small molecule antagonists, cell-based qHTS assay (AID 1963591; active = well fitted inhibition curve with a large enough effect in the signal ratio in the repeat runs, not every such curve was filed as active; the % refers to the signal ratio)
Summary of the method: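 First, CRE-bla HEK293T cells settled 18 h at 37 C. Next, compound and 0.25 uM final NKH477 were applied for 3 h. Last, LiveBLAzer B/G substrate was loaded for 2 h at room temperature.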

[17] = biological target: Beta-2 adrenergic receptor (Homo sapiens) (UniProt P07550); assay: Adrenergic beta2 receptor (ADRB2) small molecule antagonists, cell-based qHTS assay (AID 1963592); also: series mostly up to about 92 µM; nearly all actives have a fitted effect of over 50% in size
Summary of the method: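 Assay format: CHO-ADRB2 cells, 18-20hr seeding at 37C/5% CO2, then compound plus 1nM isoproterenol agonist mix for 0.5hr RT. Homogeneous time-resolved fluorescence cAMP detection after 1hr, expressed as 665/615 nm ratio.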

[18] = biological target: D(2) dopamine receptor (Homo sapiens) (UniProt P14416); assay: Dopamine D2 receptor (DRD2) small molecule agonists, cell-based qHTS assay (AID 1963594); also: nearly all actives have a fitted effect of over 35% in size
Summary of the method: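 HEK293 cells stably expressing DRD2 were cultured 24 h at 37 C, then given Ro20-1724 (0.1 mM final) and compounds for 10 min at room temperature. NKH477 (200nM) was then added for 30 min. cAMP was read by HTRF.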

[19] = biological target: D(2) dopamine receptor (Homo sapiens) (UniProt P14416); assay: Dopamine D2 receptor (DRD2) small molecule antagonists, cell-based qHTS assay (AID 1963595; active = well fitted inhibition curve with a large enough effect in the signal ratio in the repeat runs, with a control signal flat; the % refers to the signal ratio)
Summary of the method: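 HEK293 cells stably expressing DRD2 were preincubated with 0.1 mM Ro20-1724, then with compound for 10 min at room temperature. Cells were stimulated with 200 nM NKH477 plus 12 nM quinpirole for 30 min, and cAMP was read by HTRF.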

[20] = p53 small molecule agonists, cell-based qHTS assay with human liver microsomes: qHTS cell viability counter screen (AID 1963579); also: nearly all actives have a fitted effect of over 45% in size
Summary of the method: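 Metabolic activation used human liver microsomes and NADPH, both 0.5 mg/mL final, over 16 hours at 37 C on p53RE-bla cells (4,000/well). Cytotoxicity measured by CellTiter-Glo luminescence, 30 min at room temperature.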

Measured: Potency

Chain of Beta-2 adrenergic receptor (Homo sapiens) (P07550 whole entry, looked up): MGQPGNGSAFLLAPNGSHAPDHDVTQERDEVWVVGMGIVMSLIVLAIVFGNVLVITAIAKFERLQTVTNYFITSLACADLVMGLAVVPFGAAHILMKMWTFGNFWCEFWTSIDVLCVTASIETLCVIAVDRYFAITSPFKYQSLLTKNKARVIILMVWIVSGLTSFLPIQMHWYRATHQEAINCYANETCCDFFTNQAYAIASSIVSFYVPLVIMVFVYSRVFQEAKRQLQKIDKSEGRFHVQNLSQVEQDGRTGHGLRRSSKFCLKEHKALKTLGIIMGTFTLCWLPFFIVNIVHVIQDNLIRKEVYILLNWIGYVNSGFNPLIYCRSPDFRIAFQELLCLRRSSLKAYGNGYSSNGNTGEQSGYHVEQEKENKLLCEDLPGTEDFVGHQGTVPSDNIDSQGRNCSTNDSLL
Chain of 5-hydroxytryptamine receptor 2A (Homo sapiens) (P28223 whole entry, looked up): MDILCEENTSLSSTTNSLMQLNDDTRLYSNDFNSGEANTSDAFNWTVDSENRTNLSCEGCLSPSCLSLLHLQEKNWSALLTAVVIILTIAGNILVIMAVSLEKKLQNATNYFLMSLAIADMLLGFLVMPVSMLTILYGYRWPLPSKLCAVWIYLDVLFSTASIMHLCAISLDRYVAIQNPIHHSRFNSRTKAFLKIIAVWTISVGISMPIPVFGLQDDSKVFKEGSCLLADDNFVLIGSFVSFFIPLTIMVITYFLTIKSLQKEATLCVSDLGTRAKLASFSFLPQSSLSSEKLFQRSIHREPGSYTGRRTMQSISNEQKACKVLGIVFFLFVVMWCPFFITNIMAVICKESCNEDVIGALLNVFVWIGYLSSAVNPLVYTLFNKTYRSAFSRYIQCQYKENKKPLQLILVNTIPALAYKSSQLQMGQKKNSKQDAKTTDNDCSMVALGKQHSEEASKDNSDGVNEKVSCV
Chain of Muscarinic acetylcholine receptor M1 (Homo sapiens) (P11229 whole entry, looked up): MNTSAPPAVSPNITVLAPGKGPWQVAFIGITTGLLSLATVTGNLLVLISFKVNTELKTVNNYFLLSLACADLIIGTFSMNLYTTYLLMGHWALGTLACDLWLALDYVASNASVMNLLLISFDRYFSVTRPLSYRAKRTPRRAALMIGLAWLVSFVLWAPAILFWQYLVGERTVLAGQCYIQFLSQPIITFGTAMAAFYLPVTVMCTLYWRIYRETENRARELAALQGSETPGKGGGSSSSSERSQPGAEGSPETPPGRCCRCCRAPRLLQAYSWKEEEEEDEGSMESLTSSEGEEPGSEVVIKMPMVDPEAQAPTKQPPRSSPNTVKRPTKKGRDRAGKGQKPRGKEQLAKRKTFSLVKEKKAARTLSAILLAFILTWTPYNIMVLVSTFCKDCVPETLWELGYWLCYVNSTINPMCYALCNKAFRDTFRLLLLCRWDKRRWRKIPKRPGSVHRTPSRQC
Chain of KiSS-1 receptor (Homo sapiens) (Q969F8 whole entry, looked up): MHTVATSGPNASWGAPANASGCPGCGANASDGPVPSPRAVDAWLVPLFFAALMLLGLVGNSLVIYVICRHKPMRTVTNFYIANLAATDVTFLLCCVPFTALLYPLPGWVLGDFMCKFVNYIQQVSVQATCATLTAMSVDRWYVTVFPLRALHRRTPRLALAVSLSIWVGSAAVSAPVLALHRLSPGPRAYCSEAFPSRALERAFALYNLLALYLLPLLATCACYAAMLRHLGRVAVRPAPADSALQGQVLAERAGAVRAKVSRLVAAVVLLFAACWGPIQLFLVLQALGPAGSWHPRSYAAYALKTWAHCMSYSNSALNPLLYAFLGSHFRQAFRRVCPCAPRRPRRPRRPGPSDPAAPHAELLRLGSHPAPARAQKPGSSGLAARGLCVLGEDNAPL
Chain of D(2) dopamine receptor (Homo sapiens) (P14416 whole entry, looked up): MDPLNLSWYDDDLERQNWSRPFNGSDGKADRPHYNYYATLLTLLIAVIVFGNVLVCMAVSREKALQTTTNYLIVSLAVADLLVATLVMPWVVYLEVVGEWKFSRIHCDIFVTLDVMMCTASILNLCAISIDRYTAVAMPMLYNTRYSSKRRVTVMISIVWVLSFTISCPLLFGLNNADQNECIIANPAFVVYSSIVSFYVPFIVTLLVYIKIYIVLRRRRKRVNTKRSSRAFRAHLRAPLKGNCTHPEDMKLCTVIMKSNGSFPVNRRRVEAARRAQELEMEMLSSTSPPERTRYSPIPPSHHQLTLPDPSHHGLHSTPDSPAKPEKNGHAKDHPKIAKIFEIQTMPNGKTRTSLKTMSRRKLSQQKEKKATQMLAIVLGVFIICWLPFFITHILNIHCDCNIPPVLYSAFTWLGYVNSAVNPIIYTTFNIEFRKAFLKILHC
Chain of Gonadotropin-releasing hormone receptor (Homo sapiens) (P30968 whole entry, looked up): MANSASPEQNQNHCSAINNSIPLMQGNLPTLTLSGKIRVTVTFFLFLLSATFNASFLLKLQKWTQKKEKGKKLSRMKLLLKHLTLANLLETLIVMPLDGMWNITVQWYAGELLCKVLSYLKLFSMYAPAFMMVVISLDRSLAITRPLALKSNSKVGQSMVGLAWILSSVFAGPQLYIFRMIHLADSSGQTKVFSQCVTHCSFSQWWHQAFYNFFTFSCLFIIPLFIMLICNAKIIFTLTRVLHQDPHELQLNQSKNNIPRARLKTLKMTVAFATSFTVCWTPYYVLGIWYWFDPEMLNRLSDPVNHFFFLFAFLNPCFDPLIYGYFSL

CCN
not listed: [20]
inactive: all other assays above

S=C=S
not listed: [7] | [18]
inactive: all other assays above

COCC(=O)N(c1c(C)cccc1C)C(C)C(=O)OC (stereo not drawn)
not listed: [20]
inactive: all other assays above

CCCCOCCOP(=O)(OCCOCCCC)OCCOCCCC
not listed: [20]
inactive: all other assays above

C=CCc1ccccc1O
not listed: [10] | [14] | [20]
inactive: all other assays above

CCCCCCCCCCOC(=O)c1ccccc1C(=O)OCCCCCCCCCC
not listed: [7]
inactive: all other assays above

ClC1=C(Cl)[C@]2(Cl)[C@@H]3[C@@H](Cl)[C@@H](Cl)C[C@@H]3[C@@]1(Cl)C2(Cl)Cl
not listed: [11] | [18] | [20]
inactive: all other assays above
